Data taken from PubChem BioAssay AID1117319 (Southern Research Institute, 2015).
About 1,500 (0.58%) of roughly 260,000 compounds were called active. Inconclusive results (about 5%) are left out.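 How the source made its calls: active means inhibition above a set limit at one or more doses, reproduced on every date tested; inconclusive means results disagree between test dates, or hit never tested in dose response; inactive means the rest.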 The list is a sample of the results. Measured potencies and affinities stand elsewhere.

target: Virion infectivity factor (Human immunodeficiency virus type 1 group M subtype B (isolate BH10)) + Virion infectivity factor (Human immunodeficiency virus type 1 group M subtype B (isolate BRU/LAI)) + Virion infectivity factor (Human immunodeficiency virus type 1 group M subtype B (isolate PCV12)) + Virion infectivity factor (Human immunodeficiency virus type 1 group M subtype B (isolate HXB2)) + DNA dC->dU-editing enzyme APOBEC-3G (Homo sapiens) (UniProt P69720+P69721+P69722+P69723+Q9HC16); experiment: inhibitors of Vif binding to APOBEC3G peptide, primary screen, biochemical, TR-FRET, GST-Vif 1-94, biotin-A3G peptide, dose response retest (AID 1117319); conditions: hits give high values;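 further: Vif residues 1-94 fused to GST binding biotinylated APOBEC3G peptide 110-148; 0% = full assay without inhibitor and 100% = GST in place of GST-Vif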

inhibition, inactive:
O=C(COc1ccccc1)N1CCN(C(=O)c2cccs2)CC1 17.7%
C=CCc1cc(/C=C/c2nc(O)c([N+](=O)[O-])c(=O)[nH]2)cc(OC)c1O 15%
Cc1cccc(NC(=S)NC(=O)C(c2ccccc2)c2ccccc2)n1 -6.56%
CCOc1ccc2noc3c2c1C(=O)c1ccccc1-3 31.7%
CCOC(=O)c1c(C)oc2c1C(=O)c1ccccc1C2=O 6.8%
CN1C(=O)S/C(=C/c2cccn2-c2cccc(C(=O)O)c2)C1=O 6.22%
Cc1ccccc1NC(=O)CN1C(=O)S/C(=C\c2cccn2-c2cccc(C(=O)O)c2)C1=O 31.2%
Cc1cccc(C)c1NC(=O)CN1C(=O)S/C(=C\c2cccn2-c2cccc(C(=O)O)c2)C1=O 6.97%
Cc1ccc(NC(=O)CN2C(=O)S/C(=C\c3cccn3-c3cccc(C(=O)O)c3)C2=O)cc1C -0.87%
Cc1ccc(OCC(=O)N2CCOCC2)cc1C -10.7%
CCCOc1ccc(N2C(=O)CC(N3CCN(CCN=CC4=C(O)CC(C)(C)CC4=O)CC3)C2=O)cc1 (stereo not given) 8.53%
CCOC(=O)C1CCN(C(=O)C2CCN(S(=O)(=O)c3cccc4nsnc34)CC2)CC1 -1.01%
COc1cc(C(=O)Oc2ccccc2N)cc(OC)c1OC -1.18%
Oc1ccc(N=Nc2ccccc2C(F)(F)F)c2cccnc12 9.97%
O=Nc1ccc(O)c2ncccc12 25.1%
CC(C)Oc1ccccc1C1CC(=O)Nc2c1c(=O)n(C)c(=O)n2C (stereo not given) 0.23%
COc1cccc(C2CC(=O)Nc3c2c(=O)n(C)c(=O)n3C)c1OC (stereo not given) 10.5%
O=C(CCCC(=O)OCC(F)(F)C(F)F)Nc1ccccc1F 0.88%
O=C(O)C1CCCCC1C(=O)Nc1nc(-c2cccs2)cs1 (stereo not given) -11.2%
CC(=O)O[C@@H]1[C@@H](OC(C)=O)[C@H](n2ccc3cc([N+](=O)[O-])ccc32)OC[C@@H]1OC(C)=O 11.9%
CC(=O)OC1COC(n2ccc3cc([N+](=O)[O-])ccc32)C(OC(C)=O)C1OC(C)=O (stereo not given) -8.03%
CCOc1ccc(-c2nc(CSc3nnc(N)s3)cs2)cc1 -2.32%
CC(=O)c1ccc(OC(=O)CCN2c3ccccc3Sc3ccccc32)cc1 3.97%
CN1CCN(C(=O)c2cc(-c3ccco3)on2)CC1 -6.26%
O=C(c1cc(-c2ccco2)on1)N1CCOCC1 5.5%
